{"source": "PubChem BioAssay AID463173", "about": "(ICCB-Longwood Screening Facility, Harvard Medical School, 2010)", "note": "About 4,300 (8.3%) of roughly 52,000 compounds were called active. The list comes from a sample in which actives are over-represented; it also holds similar structures and randomly drawn compounds. Values without a mark were called inactive. Cut-off read from the data, not from the text of the source: active = survival mostly below about 52% (no sharp cut-off); inactive = mostly above about 56%."}
{"test_system": "DeltatarO mutant", "test": "growth inhibition of S. aureus wild type versus tarO mutant, primary screen, teichoic acid synthesis inhibitors, RN4220, OD600 (AID 463173)", "conditions": "OD600, 18 h, hits give low values, screened at 18.75 µg/mL (by protocol)"}
{"smiles": "CCCN1C(=O)C2(c3ccccc31)c1c(oc3ccc(F)cc3c1=O)C(=O)N2CCCOC(C)C", "note": "(configuration not stated)", "survival": "93%"}
{"smiles": "CCCCCC1CC(CC(=O)Nc2nncs2)C(=O)O1", "note": "(configuration not stated)", "survival": "110%"}
{"smiles": "Cc1ccc(-n2ncc3c(N4CCN(C)CC4)ncnc32)cc1Cl", "survival": "96%"}
{"smiles": "Cc1ccc(Cn2c(=O)n(Cc3ccccc3)c(=O)c3oc4ccccc4c32)cc1", "survival": "69%"}
{"smiles": "CCCc1nnc(NC(=O)c2nc(S(=O)(=O)Cc3ccc(C)cc3)ncc2Cl)s1", "survival": "47%"}
{"smiles": "Cc1ccc(NC(=O)Cn2c(=O)n(-c3ccc(CC(=O)NCC4CCCO4)cc3)c(=O)c3ccccc32)cc1", "note": "(configuration not stated)", "survival": "95%"}
{"smiles": "CC(C)NC(=O)Cn1ncn2c(cc3cc(F)ccc32)c1=O", "survival": "82%"}
{"smiles": "Cc1cc(C)cc(NC(=O)C2CCN(S(=O)(=O)c3cccc(-c4noc(C)n4)c3)CC2)c1", "survival": "-5% (active)"}
{"smiles": "CCS(=O)(=O)c1ncc(N(Cc2ccccc2)Cc2ccco2)c(C(=O)Nc2ccccc2C)n1", "survival": "45% (active)"}
{"smiles": "O=C(OC(C(=O)NC1CCCC1)c1cccnc1)C1=Cc2ccccc2OC1", "note": "(configuration not stated)", "survival": "96%"}
{"smiles": "O=C1NC(=O)C2C3c4ccccc4C(c4ccccc43)C12", "note": "(configuration not stated)", "survival": "98%"}
{"smiles": "CCCCSCCCNC(=O)CN1C(=O)c2cccnc2Oc2ccc(Cl)cc21", "survival": "94%"}
{"smiles": "Cc1ccccc1C(=O)OCc1cc(=O)n2c(C)csc2n1", "survival": "109%"}
{"smiles": "O=C(Nc1cc2c(cc1C(=O)c1ccccc1Cl)OCCO2)c1ccc(Br)cc1", "survival": "66%"}
{"smiles": "COc1ccc(OCc2ccc(-c3nc(C#N)c(N4CCN(c5ccccc5)CC4)o3)o2)cc1", "survival": "77%"}
{"smiles": "CCOC(=O)N1CCN(C(=O)c2c(C)nn(-c3cccc(C)c3)c2-n2cccc2)CC1", "survival": "20% (active)"}
{"smiles": "N#CCCn1c(=O)n(CCC#N)c(=O)n(CCC#N)c1=O", "survival": "79%"}
{"smiles": "CC(C)(C)C1CCc2onc(C(=O)Nc3sc4c(c3C(N)=O)CCCC4)c2C1", "note": "(configuration not stated)", "survival": "45% (active)"}
{"smiles": "CCOC(=O)c1sc(NC(=O)C2c3ccccc3Oc3ccccc32)c(C#N)c1C", "survival": "72%"}
{"smiles": "CNS(=O)(=O)c1cn(CC(=O)Nc2ccc(F)cc2F)cc1S(=O)(=O)NC", "survival": "0% (active)"}
{"smiles": "CC(=O)c1cccc(NC(=O)c2cnn(-c3cccc(C)c3)c2-n2cccc2)c1", "survival": "99%"}
{"smiles": "CCOc1ccc(NC(=O)c2cc3c(C)nn(-c4ccccc4)c3s2)cc1", "survival": "75%"}
{"smiles": "Cc1ccccc1Cn1c(=O)n(CC2CCC(C(=O)N3CCC(C)CC3)CC2)c(=O)c2sccc21", "note": "(configuration not stated)", "survival": "73%"}
{"smiles": "Cc1ccccc1OCC(=O)Nc1nnc(SCc2cc(=O)n3cc(Cl)ccc3n2)s1", "survival": "84%"}
{"smiles": "COc1ccc(CNCc2c(C(=O)O)c(C)n(Cc3ccccc3C)c2C)cc1OC", "survival": "91%"}
{"smiles": "COc1ccc(S(=O)(=O)N(C)Cc2nc(-c3cccc(C)c3)no2)cc1", "survival": "51%"}
{"smiles": "Cc1cc(C)cc(NC(=O)CCS(=O)(=O)c2ccc3nc(C)sc3c2)c1", "survival": "50%"}
{"smiles": "CCC(C(=O)Nc1cc(OC)ccc1OC)n1c(C)c2cnn(-c3ccccc3)c(=O)c2c1C", "note": "(configuration not stated)", "survival": "107%"}
{"smiles": "COc1ccc(N2CCN(Cc3nc4c(c(=O)[nH]c(=O)n4C)n3Cc3ccc(C)cc3)CC2)cc1", "survival": "113%"}
{"smiles": "O=C1CC(C(=O)NCc2ccccc2)N=C(N2CCCCC2)N1", "note": "(configuration not stated)", "survival": "97%"}
{"smiles": "Cc1nc2ccccn2c(=O)c1NC(=O)c1cccc(F)c1", "survival": "71%"}
{"smiles": "O=C(Cn1nc2c(cc1=O)CCCC2)NCc1ccccc1Cl", "survival": "144%"}
{"smiles": "CC(=O)Nc1ccc(S(=O)(=O)N2CCC(C)CC2)cc1", "survival": "96%"}
{"smiles": "O=C(NC1CC1)c1ccc(Cn2c(SCc3ccc(F)cc3)nc3cccnc32)cc1", "survival": "78%"}
{"smiles": "Cc1ccc2nc(/C(C#N)=C/c3ccc(-c4ccc(C(=O)OC(C)C)cc4)o3)[nH]c2c1", "survival": "36% (active)"}
{"smiles": "CCCCN1C(=O)c2[nH]nc(-c3ccccc3O)c2C1c1ccc(C(C)(C)C)cc1", "note": "(configuration not stated)", "survival": "88%"}
{"smiles": "CCC(C)n1c(SCC(=O)Nc2ccccc2C(=O)OC)nc2ccsc2c1=O", "note": "(configuration not stated)", "survival": "17% (active)"}
{"smiles": "CCNC(=O)CC1C(=O)N(c2cccc(OC)c2)C(=O)N1Cc1ccc(OC)c(OC)c1", "note": "(configuration not stated)", "survival": "80%"}
{"smiles": "CCc1cc(=O)oc2cc(C)c3c(-c4ccc(F)cc4)coc3c12", "survival": "33% (active)"}
{"smiles": "Cc1cc2c(cc1S(=O)(=O)N(C)CC(=O)Nc1ccc(C#N)cc1)OCC(=O)N2", "survival": "76%"}
{"smiles": "CCOC(=O)c1ccc(NC(=O)Cn2nc3c4ccccc4n(Cc4cccc(F)c4)cc-3c2=O)cc1", "survival": "82%"}
{"smiles": "Cc1cccc(C)c1NC(=O)Cn1nnc(S(=O)(=O)c2ccccc2)c1N", "survival": "91%"}
{"smiles": "Cc1ccc(C(=O)c2cn(CC(=O)Nc3ccc(C)cc3Cl)c3nc(C)ccc3c2=O)cc1", "survival": "99%"}
{"smiles": "COc1cc2nc(Nc3cccc(C)c3)nc(N)c2cc1OC", "survival": "67%"}
{"smiles": "COc1ccc(-n2c(SC)nc3sc4c(c3c2=O)CCN(C(C)=O)C4)cc1", "survival": "127%"}
{"smiles": "O=c1c(=O)n(-c2cccc(Cl)c2)ccn1Cc1cccc(F)c1", "survival": "66%"}
{"smiles": "CCc1ccc(C(=O)c2cn(CC(=O)Nc3ccc(C)c(C)c3)c3ccccc3c2=O)cc1", "survival": "108%"}
{"smiles": "CCc1ccc(NC(=O)CSc2nccn2C2CCCC2)cc1", "survival": "70%"}
{"smiles": "CC(C)OC(=O)/C(C#N)=C/c1ccc(-c2ccc(Cl)c(Cl)c2)o1", "survival": "72%"}
{"smiles": "Cc1oc(-c2cccc(Cl)c2)nc1CN1CCC(C(=O)NCc2ccc(F)cc2)CC1", "survival": "124%"}
{"smiles": "COc1cccc(C2=NS(=O)(=O)N(C)C(C(=O)Nc3cccc(O)c3)=C2)c1", "survival": "70%"}
{"smiles": "CC(C)Cn1c(/C=C/c2ccc(F)cc2)nc2ccccc21", "survival": "-4% (active)"}
{"smiles": "COc1cc(Cl)c(C)cc1NC(=O)c1sc2nc3n(c(=O)c2c1C)CCCCC3", "survival": "52%"}
{"smiles": "CN(C(=O)CSc1nc2ccc(NC(=O)COc3ccc(F)cc3)cc2s1)c1ccccc1", "survival": "73%"}
{"smiles": "CCOC(=O)C1CCN(c2c(C(=O)c3ccc(OCC)cc3)cnc3ccc(OC)cc23)CC1", "survival": "37%"}
{"smiles": "COc1ccc(C)cc1NC(=O)C1CCC(CNS(=O)(=O)c2ccc3c(c2)CCCC(=O)N3)CC1", "note": "(configuration not stated)", "survival": "67%"}
{"smiles": "COc1cccc(N2CCN(C(=O)c3cc4c(s3)-c3ccccc3OC4)CC2)c1", "survival": "98%"}
